Screening data from PubChem BioAssay.
FLuc modulator – firefly luciferase modulation, counter-screen for miR-21 project | P08659 | purified FLuc, Km substrates, luminescence inhibition | Potency, µM (titrated, usually from 57.5 µM), for the others: at the top dose activity change, negative = inhibition, usual class: inhibitors | 360,000 tested, 6.9% active | AID 588342;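 further: plate controls were vehicle for no effect and reference inhibitor for full effect; nearly all actives have a fitted effect of over 55% in size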
Target sequence (P08659 whole entry, looked up): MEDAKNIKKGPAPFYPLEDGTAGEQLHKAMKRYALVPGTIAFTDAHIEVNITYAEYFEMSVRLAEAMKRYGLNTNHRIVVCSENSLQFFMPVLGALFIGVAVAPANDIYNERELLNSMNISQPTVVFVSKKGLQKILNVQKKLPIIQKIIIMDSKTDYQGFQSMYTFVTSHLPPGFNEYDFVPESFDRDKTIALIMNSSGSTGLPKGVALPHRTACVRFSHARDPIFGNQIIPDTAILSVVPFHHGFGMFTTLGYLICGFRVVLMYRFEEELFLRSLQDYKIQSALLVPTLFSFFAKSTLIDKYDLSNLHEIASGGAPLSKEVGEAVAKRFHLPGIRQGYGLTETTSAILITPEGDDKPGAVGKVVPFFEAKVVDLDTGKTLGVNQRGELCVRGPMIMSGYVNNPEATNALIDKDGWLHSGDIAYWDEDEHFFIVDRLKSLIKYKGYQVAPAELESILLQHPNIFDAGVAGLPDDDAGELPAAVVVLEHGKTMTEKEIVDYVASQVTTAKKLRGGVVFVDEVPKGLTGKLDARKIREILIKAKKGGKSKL
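Biochemical qHTS of compounds, final roughly 60 µM downward over six points, against 10 nM purified firefly luciferase using Km concentrations of substrates (10 uM D-luciferin, 10 uM ATP) in Tris acetate pH 7.5 buffer; luminescence output.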
Rab9 prom act – Rab9 promoter activation. Huh7 Rab9 promoter-luciferase reporter, luminescence, 24 h. Potency, µM (top dose mostly 9.22 µM), for inactives: at the top dose activation, negative = inhibition, hits mostly activators. 320,000 tested, 2.8% active. AID 485297; further: % of control where 0% means no effect; nearly all actives have a fitted effect of over 60% in size
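Cell-based reporter: Huh7 stable for Rab9 promoter-driven luciferase, plated in reduced-serum medium with 10% FBS at 1500 cells/well, compound-treated 24 h at 37 °C, luminescence read after 10 min reagent.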
NPC1 promoter act – NPC1 promoter activation; Huh7 NPC1 promoter luciferase reporter, 24 h; Potency, µM (highest dose often 9.22 µM), for the others: top-dose activation, most hits filed as activators; 320,000 tested, 2.4% active; further: % of control where 0% means no effect; nearly all actives have a fitted effect of over 60% in size
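NPC1 promoter–luciferase Huh7 cells; 24 h compound; luminescence.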
SMN2 splice up – SMN2 splice variant enhancement; AID 1458; HEK293 SMN2-luciferase splicing reporter, luminescence, 30-36 h; Potency, µM (doses to about 46.1 µM), for inactives: at the top dose activity change, positive = activation, hits mostly activators; 210,000 tested, 2.8% active; further: % of control where 0% means no effect; nearly all actives have a fitted effect of over 55% in size
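HEK293 cells carry an SMN2 minigene-luciferase reporter in which exon 7 inclusion puts luciferase in frame. Cells were seeded at 2000 cells/well, attached for 10-12 hours, then exposed to compounds for 30-36 hours at 37C before ONE-Glo luminescence.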
ELG1 genotox – induces genotoxicity in HEK293T cells with luciferase-tagged ELG1 | HEK293T ELG1-luciferase reporter, luminescence, 16 h | Potency, µM (doses to about 46 µM), inactives show top-dose activity change, positive = activation, actives largely listed as activators | 330,000 tested, 1.3% active | AID 504466; further: % of control where 0% means no effect; nearly all actives have a fitted effect of over 60% in size
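Quantitative HTS format in 1536-well plates. HEK293T ELG1-luciferase reporter cells receive test compound and are incubated 16 hr at 37 °C, 5% CO2; ONE-Glo added, 30 min room temperature, then luminescence read.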
Luc counter – counter-screen: inhibitors of Kinase-Glo firefly luciferase; Q27757; 200,000 tested, 0.28% active; Kinase-Glo luciferase, ATP luminescence, 8 min; Potency, µM (top dose mostly 38.3 µM), for inactives: at the top dose activity change, negative = inhibition, actives largely listed as inhibitors; further: on the % scale 0 is the no-effect control and ±100 the full control effect; nearly all actives have a fitted effect of over 60% in size
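Light output from Kinase-Glo luciferase with luciferin and 10 uM ATP in 50 mM imidazole pH 7.2, KCl, MgCl2, Tween 20, BSA; compound pin-delivered, 8-min ambient incubation, then luminescence read.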
Active calls of the source: *; u = inconclusive; x = not tested or not shown; ! = a repeat was not active. Only some compounds are listed: those with a hit (about 7.3% of all), similar ones and a draw of the others. The call rests on the fitted dose curve; in most records, active means well fitted curve in the direction sought with a large enough effect; inconclusive means small, poorly fitted or top-dose-only effect, or another doubt; inactive means no such curve, though single readings can be large; an effect the other way counts as inactive or inconclusive. Potency means the concentration at half of the fitted maximal effect.

SMILES | FLuc modulator | Rab9 prom act | NPC1 promoter act | SMN2 splice up | ELG1 genotox | Luc counter
Cc1ccc(/C=[N+](\[O-])c2ccc(N(C)C)cc2)c2nsnc12 | 1.3µM* | 1.1µM* | u | 10µM* | 12% | -14%
COc1cccc(C(=O)NC(=NCCc2c[nH]c3ccc(OC)cc23)Nc2nc(C)cc(C)n2)c1 | -6% | x | x | -24% | x | x
CCC(=O)Nc1cccc(C2=NOC3(C2)C[C@H](C(N)=O)N(C(=O)c2ccc(Cl)cc2)C3)c1 (stereo not given in full) | -3% | 0% | -5% | x | 3% | x
Cc1cc(C(=O)COc2ccccc2C(N)=O)c(C)n1C | u | 12% | 12% | -5% | 1% | -1%
CC(=O)Nc1nonc1-c1nnc(SCc2ccccc2)n1C | -7% | x | x | x | x | x
N#C/C(C(N)=O)=c1/ccc2c(c1)N1C3=C(CCCC3)CC3CCCCC31N=2 (stereo not given) | 8.5µM* | -6% | -10% | -15% | -28% | u
Cc1ccc(S(=O)(=O)N(CC(=O)Nc2ccc(F)cc2)C(=O)N2CCN(C)CC2)cc1 | 6% | -6% | -1% | x | 2% | x
CN(CCCNC(=O)C1CCC(=O)N1Cc1ccccc1Cl)c1ccccc1 (stereo not given) | 0% | -1% | -2% | -24% | -1% | -1%
Cn1cnnc1SCC(=O)c1ccco1 | -2% | -4% | 3% | 12% | 1% | 2%
Cc1cccn2c(Nc3ccccc3)c(-c3ccc(N4CCOCC4)cc3)nc12 | u | x | x | 15% | x | x
Brc1ccc(/C=N/Nc2nc3ccccc3o2)cc1 | 1.5µM* | 1.1µM* | 1.6µM* | x | u | x
CC(=O)Nc1cc(C(=O)c2ccccc2)ccc1N1CCOCC1 | 2% | 1% | 1% | -10% | -2% | 4%
CCCCC1(C)OC(=O)C(=Cc2ccc(-c3ccc(Cl)c(C(=O)O)c3)o2)C(=O)O1 (stereo not given) | u | -2% | 3% | x | 0% | x
CC1(C)NC(=O)N(CC(=O)OCc2cc(=O)n3cc(Br)ccc3n2)C1=O | -1% | 6% | -5% | 17% | 1% | 2%
Cc1c(CCC(=O)O)c(=O)oc2cc3occ(-c4ccc(Br)cc4)c3cc12 | 17µM* | -5% | -6% | x | 0% | x
CCCc1nc2ccccc2c(C(=O)OC2CCOC2=O)c1CC (stereo not given) | 0% | 3% | -2% | -8% | -1% | 14%
CCc1noc(C)c1C(=O)Nc1nc(-c2ccc(NC(C)=O)cc2)cs1 | -10% | -7% | -2% | x | -30% | x
CC(C)(C)C1CCC2(CC1)SCC(=O)N2c1ccccc1 (stereo not given) | -2% | x | 3% | -7% | -1% | -2%
Cc1ccc([N+](=O)[O-])cc1S(=O)(=O)Nc1ccc(-c2ccc(N3CCOCC3)nn2)cc1 | u | 2% | 3% | x | 3% | x
Cc1ccsc1C(=O)NNC(=O)C1CC=CCC1C(=O)O (stereo not given) | u | -2% | -2% | 4% | 6% | -1%
CC1(C)CC(=O)C(C=Nc2ccc3c(c2)OCO3)=C(O)C1 | 15µM* | 18% | 0% | u | u | -6%
N#Cc1ccc(-c2cn3c(n2)SCC3)cc1 | 19µM* | u | u | x | u | x
CC(C)(C)c1ccc(C(=O)c2cn[nH]c2-c2ccccc2O)cc1 | 11µM* | u | u | x | 12% | x
COC(=O)c1cc(CSc2nc3ccccc3[nH]2)oc1C | 7.6µM* | u | u | -45% | 9.2µM* | -7%
Cc1cccc(-c2nc(C#N)c(NCc3ccco3)o2)c1 | 11µM* | u | u | x | u | x
SMILES | FLuc modulator | Rab9 prom act | NPC1 promoter act | SMN2 splice up | ELG1 genotox | Luc counter
Oc1cccc(/C=N/Nc2cc(N3CCCC3)nc(N3CCCC3)n2)c1 | 13µM* | 0% | -1% | -18% | -8% | -1%
Cc1ccc(NC(=O)CCC(=O)c2cccs2)c(Br)c1 | u | 3.5µM* | u | x | u | x
CCOC(=O)CSC1=NC(=O)/C(=C\c2ccc(Cl)cc2)S1 | 11µM* | -8% | -20% | x | u | -2%
S=C(Nc1ccc(Cl)cc1)c1nc2ccccc2[nH]1 | 3.8µM* | 1.8µM* | 3.2µM* | 14µM* | 10% | -9%
CCn1c(SCC(=O)Nc2ccc(C(C)=O)cc2)nc2ccccc21 | u | u | u | u | 16µM* | 2%
O=C1c2cccc3cccc(c23)C(=O)N1/N=C/c1ccc(O)cc1O | 2% | 3% | -2% | 9% | 3% | 2%
Cc1ccn2c(NC(=O)c3cccs3)c(-c3ccccc3)nc2c1 | u | -2% | 1% | 0% | 2% | 3%
c1nc(Nc2ccc(N3CCOCC3)cc2)c2ccsc2n1 | 17µM* | u | 3.2µM* | x | 16% | x
Cc1ccc(-n2c(C)c(C)c3c(NCCCO)ncnc32)cc1 | 19µM* | 2.5µM* | 2.8µM* | x | u | x
CCCNC(=O)C1CC(=O)N(c2ccc(OCc3ccc(F)cc3)cc2)C1 (stereo not given) | 4.8µM* | 0.89µM* | 0.63µM* | x | 6.5µM* | x
Cc1cc(=O)n2c(nc3ccccc32)[nH]1 | -19% | 3% | -1% | -48% | 5% | 5%
COc1ccccc1/C=C/C(=O)Nc1cccc(S(=O)(=O)NC2=NCCCCC2)c1 | 19µM* | 2% | -5% | 3% | -7% | 0%
O=C1/C(=C/c2cccc3ccccc23)CCCc2ccccc21 | 13µM* | 26% | 20% | u | 14% | -1%
O=C(/C=C/c1ccc(F)cc1)NC(=S)N1CCN(c2ccccn2)CC1 | 21µM* | 2.5µM* | u | x | 10% | x
O=C(c1ccccc1Br)N(Cc1ccco1)Cc1ccco1 | -14% | x | x | -3% | x | x
CCOc1ccc(-c2cccc(NC(=O)c3ccc(Br)o3)c2)nn1 | u | 2% | 2% | x | -4% | x
